41 molecules from PubChem BioAssay AID1159583 (ICCB-Longwood Screening Facility, Harvard Medical School, 2016) can be followed below.

“And” between values parts separate entries of the source, which are not always exact repeats. Equal entries are not always repeated. Out of some 300,000 compounds screened, about 310 (0.1%) were called active. No stated cut-off is given here; in the data, active means fluorescence inhibition mostly above about 23% (no sharp cut-off); inactive means mostly below about 17%. The full list was thinned out, with actives kept by preference.

The nature of the experiment: hypoxia reporter signal reduction in M. tuberculosis – fluorescence, absorbance growth readout, primary screen (AID 1159583). The note with it: M. tuberculosis hypoxia-regulated fluorescent reporter, stronger effect = higher value, concentration not given here; growth inhibition: measured here: M. tuberculosis growth (absorbance).
Turning to `COc1ccc(C2CC(=O)C=C(c3ccc(OC(F)(F)F)cc3)C2)cc1OC` (configuration not stated), the fluorescence inhibition was -7.53% (inactive) and the growth inhibition was 0.871%.
The corresponding values for `C#CCOCCOCCOCCNc1nc(N2CCN(C(=O)C(CCC(=O)O)n3cc(C(N)Cc4ccc(O)cc4)nn3)CC2)nc(N2CCN(C(=O)C(C(C)CC)n3cc(C(N)CO)nn3)CC2)n1` (configuration not stated) are 8.78% (inactive) and 6.78%.
In the same order, the values of `CCN1CC2C3C(=O)N(Cc4ccccc4)C(=O)C3[C@](CC)(C1=O)N2C(=O)c1ccc(Br)cc1` (some centres not stated) are 6.17% (inactive) and 7.16%.
In the same order, the values of `CC(C)(O)C1C2OC(=O)C1[C@]1(O)CC3O[C@]34C(=O)OC2[C@]14C` (some centres not stated) (tested in a mixture with another compound) are -0.0447% (inactive) and 5.86%.
`COc1ccc(C2CC=C(C(=O)O)C(c3ccccc3F)N2S(=O)(=O)c2ccc(C)cc2)cc1OC` (configuration not stated): the fluorescence inhibition was 19.4% (inactive) and the growth inhibition was 4.47%.
In the same order, the values of `COc1ccc(C=NNc2nc3ccccc3[nH]2)c(OC)c1OC` are 1.22% (inactive) and -0.982%.
As for `CCOc1c2ccc(C(=O)NC(C)C3CCCCC3)cc2nn1CCOC` (configuration not stated), the fluorescence inhibition was 1.7% (inactive) and the growth inhibition worked out at 7.24%.
In the same order, the values of `O=C(Cc1cccs1)NN=C/C=C/c1ccco1` are 8.6% (inactive) and 14.2%.
The corresponding values for `Nc1nonc1C(=O)NN=Cc1ccc([N+](=O)[O-])o1` are 52.4% (active) and 31.3%.
The corresponding values for `CC(CC(O)(C=NO)c1ccccc1)=NO` (configuration not stated) are 10% (inactive) and 6.39%.
On to `COC(=O)[C@]1(Cc2ccccc2)NC(c2ccc(-c3cccc(Cl)c3)c(OC)c2)C2C(=O)N(C)C(=O)C21` (some centres not stated), for which the fluorescence inhibition was 1.8% (inactive) and the growth inhibition is 8.95%.
The corresponding values for `O=C(CNC(=O)c1ccc2c(c1)OCCO2)NN=Cc1ccc(Cl)cc1` are -0.656% (inactive) and 8.25%.
In the same order, the values of `Cc1cc(C(=O)NN=Cc2ccc3ccccc3c2)n[nH]1` are 7.06% (inactive) and -3.88%.
The corresponding values for `Cc1ccc(C=NNC(=O)Nc2ccccc2)o1` are 14.8% (inactive) and 5.33%.
As to `Cc1cc(C(=O)NN=Cc2cn[nH]c2-c2ccccc2)cs1`, the fluorescence inhibition is -3.45% (inactive) and the growth inhibition was found to be -1.59%.
The corresponding values for `COc1ccc(C2OCC3OC(O)C(NC(C)=O)C(O)C3O2)cc1` (configuration not stated) are 4.65% (inactive) and 11.9%.
On to `CCCC(=O)O[C@]1(C(=O)CCl)C(C)CC2C3CCC4=CC(=O)C=C[C@]4(C)[C@@]3(F)C(=O)C[C@@]21C` (some centres not stated), for which the fluorescence inhibition is -12.7% (inactive) and the growth inhibition was 2.62%.
In the same order, the values of `O=C(NN=Cc1ccccn1)c1cc(-c2ccccc2Cl)n[nH]1` are 10.9% (inactive) and 11.2%.
In the same order, the values of `COc1ccc(C(=O)NN=C(c2ccccc2)c2ccccn2)cc1` are -1.57% (inactive) and 6.08%.
In the same order, the values of `Cc1cccc(C(=O)NN=C2SCC(=O)N2Cc2ccccc2)c1` are -0.985% (inactive) and -2.16%.
As for `CN1CCN(C(=O)C2=CC(c3ccccc3)CC(OCc3ccc(CO)cc3)O2)CC1` (configuration not stated), the fluorescence inhibition is 10.4% (inactive) and -0.342% (inactive); the growth inhibition was 12.8% and -5.24%.
As for `COc1ccc(C(N)=NOC(=O)c2cccc([N+](=O)[O-])c2)cc1`, the fluorescence inhibition was 2.69% (inactive) and the growth inhibition was determined as 7.49%.
In the same order, the values of `COc1ccc2c(c1)C1C(CO2)C(c2ccccc2)[C@]2(C)C(=O)Nc3cc(F)c(F)cc3C(=O)N12` (some centres not stated) are 12.4% (inactive) and 11.9%.
The corresponding values for `COCc1c(Br)c(C)nc(OCC(=O)NN=Cc2ccc(C)o2)c1C#N` are 18.1% (inactive) and 8.53%.
The corresponding values for `Cc1cc(C=NO)c(C)n1-c1ccccc1` are 10.5% (inactive) and 1.78%.
As for `CC(C)(C)OC(=O)NC(Cc1ccccc1)C(=O)NC(CO)C(O)C1CC1C(=O)NC1CC1` (configuration not stated), the fluorescence inhibition was 14.6% (inactive) and the growth inhibition is 4.91%.
The corresponding values for `COc1ccc(C2CC(=O)C=C(c3ccc(Cl)cc3C)C2)cc1` (configuration not stated) are 14.8% (inactive) and 2.62%.
With `COc1ccc2c(Cl)c(C(=O)NN=Cc3c(C)[nH]c4ccccc34)sc2c1`, the fluorescence inhibition was 12.9% (inactive) and the growth inhibition was determined as -1.23%.
The corresponding values for `CCN(CC)S(=O)(=O)c1ccc(NN=Cc2ccc(OC)c(OC)c2OC)nc1` are 6.7% (inactive) and 6.24%.
Take `CC(=NNC(=O)C(=O)Nc1ccc(C)c(Cl)c1)c1ccncc1`: the fluorescence inhibition is 9.7% (inactive) and the growth inhibition was 2.87%.
The corresponding values for `COCCCN1C(=O)C(=O)C(=C(O)c2ccc(C)cc2)C1c1ccccc1` (configuration not stated) are -3.99% (inactive) and -0.925%.
The corresponding values for `CCC(=NNC(=O)CSCc1ccccc1Br)c1ccc2c(c1)OCCO2` are 0.753% (inactive) and 1.89%.
Take `O=C(NN=Cc1c[nH]c2ccccc12)c1cc2ccccc2o1`: the fluorescence inhibition was 0.899% (inactive) and the growth inhibition was 8.76%.
The corresponding values for `CC(=NNC(=O)c1ccc(CSc2nncn2C)cc1)c1ccc(Cl)cc1` are -0.114% (inactive) and 4.72%.
In the same order, the values of `COc1ccc(CNC(=O)C2CC=CC3CCN(C4CC4)C(=O)C32)cc1` (configuration not stated) are 19.3% (inactive) and 20.6%.
For the molecule `CCOC(=O)C1C2COc3ccc(OC)cc3C2N2C(=O)c3cc(OC)ccc3NC(=O)[C@@]12C` (some centres not stated), the fluorescence inhibition was -0.571% (inactive) and the growth inhibition is -0.925%.
As to `CN(C)c1ccc(C=NNC(=O)c2nonc2N)cc1[N+](=O)[O-]`, the fluorescence inhibition was 2.61% (inactive) and the growth inhibition was found to be -5.42%.
In the same order, the values of `COc1cc(C=NNC(=O)C(=O)NCc2cccnc2)cc(OC)c1OC` are 11.1% (inactive) and 2.3%.
The corresponding values for `CC(=NO)C(C)(C)Nc1cccc(F)c1` are -1.15% (inactive) and 4.49%.
In the same order, the values of `Cc1ccsc1/C=C1\SC(N2CCOCC2)=NC1=O` are 59.8% (active) and 35.7%.
Take `C=CCn1c(SCC(=O)NC(=O)Cc2ccccc2)nc2ccccc2c1=O`: the fluorescence inhibition was 23.4% (active) and the growth inhibition worked out at 56.9%.
